Results: PubChem BioAssay (NCATS)
Unmarked numbers belong to inactive results. Records with an inconclusive call do not appear. Activity calls are given as the source filed them. Unless noted, calls follow the shape of the full dose curve.

biological target: Alpha-galactosidase (Coffea arabica) (UniProt Q42656); test: Counterscreen for Glucocerebrosidase Inhibitors: qHTS Assay for Coffee Bean alpha-Galactosidase at pH 4.5 (AID 957; active = well fitted curve in the direction sought with a large enough effect; an effect the other way counts as inactive or inconclusive;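 also: plate controls were enzyme alone for no effect and no enzyme for full effect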); conditions: purified coffee bean alpha-galactosidase, fluorogenic substrate; series mostly up to 76.9 µM; activity change, negative = inhibition: at the top concentration
Sequence (Q42656 whole entry, looked up): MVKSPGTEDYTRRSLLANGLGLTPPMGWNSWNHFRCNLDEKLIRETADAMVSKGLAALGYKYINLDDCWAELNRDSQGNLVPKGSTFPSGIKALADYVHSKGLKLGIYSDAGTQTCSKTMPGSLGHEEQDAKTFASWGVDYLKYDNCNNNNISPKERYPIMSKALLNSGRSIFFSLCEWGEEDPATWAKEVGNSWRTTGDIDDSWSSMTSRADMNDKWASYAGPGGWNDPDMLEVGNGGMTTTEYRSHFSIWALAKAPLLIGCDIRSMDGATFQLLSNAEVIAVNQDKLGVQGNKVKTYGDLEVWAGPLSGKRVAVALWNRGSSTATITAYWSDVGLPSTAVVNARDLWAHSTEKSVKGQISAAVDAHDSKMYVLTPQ
Summary of the method: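 Coffee bean alpha-galactosidase 2 nM, substrate 4-MU-alpha-Gal 80 uM, pH 4.5 citrate/Tween-20, 20 min RT. Cpd titration 0.7 nM–77 uM. Stop pH 10, fluorescence 365/440 nm; Hill-equation AC50.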

SMILES | activity change, negative = inhibition [%]
Nc1ccc(-c2nc3ccc(-c4nc5ccc(N)cc5[nH]4)cc3[nH]2)cc1 | -3.98
COc1ccc(-c2ccc(N)[n+](CCCC(=O)O)n2)cc1 | 3.95
CCCOC(=O)c1c(-c2ccccc2)nc(CC)c(C(=O)SCC)c1CCC | -3.31
CC1(C)CCC2=C(O1)c1ccccc1C(=O)C2=O | 0.828
c1ccc(-c2ccccn2)nc1 | -3.01
NC(=O)c1ccccc1 | 0.338
O=c1onc2n1-c1cc(Br)ccc1OC2 | -0.993
N#C/C(=C\c1ccc(O)c(O)c1)C(=O)Nc1ccccc1 | -4.47
N[C@@H](Cc1cnc[nH]1)C(=O)O | -0.633
N=C(N)c1ccccc1 | -0.842
NC(N)=NC(N)=Nc1cccc(Cl)c1 | 1.85
CCCc1c(-c2ccc(O)cc2)nn(-c2ccc(O)cc2)c1-c1ccc(O)cc1 | -2.21
CCCCCCCCCCCCCCSCC(=O)O | 0.842

biological target: Alpha-galactosidase (Coffea arabica) (UniProt Q42656); test: Counterscreen for Glucocerebrosidase Inhibitors: qHTS Assay for Coffee Bean alpha-Galactosidase at pH 5.9 (AID 998; active = well fitted curve in the direction sought with a large enough effect; an effect the other way counts as inactive or inconclusive;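 also: plate controls were uninhibited enzyme for no effect and no-enzyme basal signal for full effect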); conditions: coffee bean alpha-galactosidase enzyme assay; series mostly up to 76.9 µM; activity, negative = inhibition: at the top concentration
Summary of the method: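 Compounds were titrated from 0.7 nM to 77 uM against green coffee bean alpha-galactosidase (2 nM) using 80 uM fluorogenic 4-methylumbelliferyl substrate. After 20 min at room temperature, reactions were stopped at pH 10 and read by fluorescence.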

SMILES | activity, negative = inhibition [%]
NC(=O)c1ccccc1 | 1.69
N=C(N)c1ccccc1 | 1.24
CCCc1c(-c2ccc(O)cc2)nn(-c2ccc(O)cc2)c1-c1ccc(O)cc1 | -3.95
CCCCCCCCCCCCCCSCC(=O)O | -0.795

test system: not listed separately; test: Validation screen for inhibitors of Lassa infection (AID 463096); conditions: Lassa virus infection, cell-based; series mostly up to 46.1 µM; activity change, negative = inhibition: at the top concentration; also: potency is read from the fitted curve at half-maximal effect; as to activity change, negative = inhibition: % is scaled to controls: 0 for no effect and ±100 for the full control effect

SMILES | activity change, negative = inhibition [%] | Potency
Nc1ccc(-c2nc3ccc(-c4nc5ccc(N)cc5[nH]4)cc3[nH]2)cc1 | -29.9 | 
O=C1C2C=CC=CC2=NC(=S)N1CCN1CCC(=C(c2ccc(F)cc2)c2ccc(F)cc2)CC1 (configuration not stated) | 20.1 | 
CC(=O)[C@H]1CCC2C3CC=C4C[C@@H](OS(=O)(=O)O)CC[C@]4(C)C3CC[C@@]21C (some centres not stated) | -2.52 | 
CCCCCCCCCCCCCCCCCCNC(=O)OCC(COP(=O)([O-])OCC[n+]1ccsc1)OC (configuration not stated) | -1.95 | 
COc1ccc(-c2ccc(N)[n+](CCCC(=O)O)n2)cc1 | 23.3 | 
COc1cccc(OC)c1OCCNCC1COc2ccccc2O1 (configuration not stated) | 17.9 | 
O=C(O)[C@@H]1C[C@H](C(=O)O)N1 | 12 | 
CCCOC(=O)c1c(-c2ccccc2)nc(CC)c(C(=O)SCC)c1CCC | -18.8 | 
Cc1cccc(C)c1OCC(N)C(C)C (configuration not stated) | -5.49 | 
CC1(C)CCC2=C(O1)c1ccccc1C(=O)C2=O |  | 11.2 µM (active)
c1ccc(-c2ccccn2)nc1 | -6.98 | 
CC(C)(C)c1onc(OCP(=O)(O)O)c1CC(N)C(=O)O (configuration not stated) | 21.7 | 
Cc1ccc(C(=O)O[C@H](C(=O)O)[C@@H](OC(=O)c2ccc(C)cc2)C(=O)O)cc1 (tested in a mixture with another compound) | 12.3 | 
CC1CN(S(=O)(=O)c2cccc3cnccc23)CCN1 (configuration not stated) | -4.08 | 
NC(=O)c1ccccc1 | 4.31 | 
O=c1onc2n1-c1cc(Br)ccc1OC2 | 14.7 | 
N#C/C(=C\c1ccc(O)c(O)c1)C(=O)Nc1ccccc1 | -1.68 | 
O=C1O/C(=C/Br)CCC1c1cccc2ccccc12 (configuration not stated) | -22 | 
N[C@@H](Cc1cnc[nH]1)C(=O)O | -3.67 | 
COC(=O)c1c(C)[nH]c(C)c1C(=O)c1ccccc1Cc1ccccc1 | -34.9 | 

SMILES | activity change, negative = inhibition [%] | Potency
CCCCCC(O)CCCC(=O)O (configuration not stated) | 8.11 | 
N=C(N)c1ccccc1 | 26.8 | 
CCCCC/C=C\CC(O)/C=C/c1cccc(CC(O)CCCCO)n1 (configuration not stated) | 6.02 | 
OC[C@H]1O[C@@H](n2cnc3cncnc32)[C@H](O)[C@@H]1O | -9.64 | 
N[C@@H](CCCC(=O)O)C(=O)O | 6.5 | 
CSC(N)=NCCC[C@H](N)C(=O)O | 9.39 | 
O=C(O)CC1CCCc2ccccc2C1O (configuration not stated) | 4.79 | 
Nc1ccc(CCNc2ncnc3c2ncn3C2OC(CO)C(O)C2O)cc1 (configuration not stated) | 0.224 | 
NC(N)=NC(N)=Nc1cccc(Cl)c1 | 7.65 | 
CCCCS(=N)(=O)CC[C@H](N)C(=O)O (some centres not stated) | 5.46 | 
CCCN(CCc1ccccc1)C1CCc2c(O)cccc2C1 (configuration not stated) | -12.1 | 
CN1C2CCC1CC(OC(=O)C(O)c1ccccc1)C2 (configuration not stated) | 7.64 | 
CN1CCC[C@H]1c1cccnc1 | 23 | 
NC(CCCP(=O)(O)O)C(=O)O (configuration not stated) | 40.1 | 
NC1(C(=O)O)CCc2cc(C(=O)O)ccc21 (configuration not stated) | 49.6 | 
C[C@@H](NCCc1ccc(O)cc1)[C@@H](O)c1ccc(O)cc1 | -34.4 | 
CCCc1c(-c2ccc(O)cc2)nn(-c2ccc(O)cc2)c1-c1ccc(O)cc1 |  | 2 µM (active)
CC1CCN=C(N)S1 (configuration not stated) | 25.9 | 
CCCCCCCCCCCCCCSCC(=O)O | 14.1 | 
OCC1O[C@H](O)C(Cl)C(O)C1O (some centres not stated) | 40.6 | 
